The source of these data is PubChem BioAssay (NCATS).

Records with an inconclusive call do not appear. Active and inactive are the calls of the source. Calls come from the whole dose curve.
Potency is the fitted concentration of half-maximal effect.

The first assay is described as follows: Cell Viability - HepG2 (AID 433).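 Note: potency for ATP loss meaning cytotoxicity.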 The conditions noted are these: qHTS. The method, boiled down:
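ATP luminescence (CellTiter-Glo) after 40 h compound exposure, 37 °C, HepG2, 1500 cells/well, complete medium. Normalized: DMSO = basal, 100 uM tamoxifen = 100% inhibition. AC50 via standard Hill equation.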
On the technique in general: Quantitative high-throughput screening tests each substance at several concentrations.
For `Oc1ccccc1O`, the Potency was > 92 µM (inactive).

For `CN(C)c1ccc(C(=C2C=CC(=[N+](C)C)C=C2)c2ccccc2)cc1`, the Potency is 0.494 µM (active).

In the case of `Nc1ccc(O)c(C(=O)O)c1`, the Potency was > 92 µM (inactive).

Turning to `c1cnc2c(c1)ccc1cccnc12`, the Potency is 4.55 µM (active).

The nature of the next assay: Cell Viability - MRC5 (AID 434).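 Note: potency reflects cytotoxicity seen as loss of intracellular ATP.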 The conditions noted are these: MRC5 lung fibroblast viability, qHTS. In short, it runs like this:
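MRC5 normal human lung fibroblasts, 1500 cells/well, exposed to compound for 40 hr at 37 C. Cellular ATP was read by CellTiter-Glo luminescence; data normalized to DMSO and 100 uM tamoxifen, with AC50 from Hill fits.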
For the compound `Oc1ccccc1O`, the Potency is > 92 µM (inactive).

Consider `CN(C)c1ccc(C(=C2C=CC(=[N+](C)C)C=C2)c2ccccc2)cc1`, for which the Potency was 0.458 µM (active).

For the compound `Nc1ccc(O)c(C(=O)O)c1`, the Potency is > 92 µM (inactive).

In the case of `c1cnc2c(c1)ccc1cccnc12`, the Potency was > 92 µM (inactive).

The next assay is described as follows: Cell Viability - SK-N-SH (AID 435). The conditions noted are these: SK-N-SH neuroblastoma cell viability qHTS. In short, it runs like this: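 CellTiter-Glo ATP luminescence, 20 min RT read; cells pre-plated 5 hr, compound 40 hr at 37 °C, 1500 cells/well, complete medium. Normalized DMSO = 0, 100 uM tamoxifen = 100% inhibition; Hill-fit AC50.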
For `Oc1ccccc1O`, the Potency was > 92 µM (inactive).

For the compound `CN(C)c1ccc(C(=C2C=CC(=[N+](C)C)C=C2)c2ccccc2)cc1`, the Potency is 0.052 µM (active).

Take `Nc1ccc(O)c(C(=O)O)c1`: the Potency is > 92 µM (inactive).

`c1cnc2c(c1)ccc1cccnc12`: the Potency is 3.86 µM (active).
